14-3-3g Raf: modulators of 14-3-3 gamma protein binding, primary screen, biochemical, fluorescence polarization. 160,000 compounds, 0.19% hits. AID 422, 2006. 14-3-3 protein gamma (Homo sapiens), P61981. inhibition, % at 40 µM. FP, 14-3-3gamma / TMR-pS259-Raf peptide binding; in the data active = inhibition above about 30%;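 note: 0% = protein plus tracer without compound and 100% = blank with tracer alone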
Target sequence (P61981 whole entry, looked up): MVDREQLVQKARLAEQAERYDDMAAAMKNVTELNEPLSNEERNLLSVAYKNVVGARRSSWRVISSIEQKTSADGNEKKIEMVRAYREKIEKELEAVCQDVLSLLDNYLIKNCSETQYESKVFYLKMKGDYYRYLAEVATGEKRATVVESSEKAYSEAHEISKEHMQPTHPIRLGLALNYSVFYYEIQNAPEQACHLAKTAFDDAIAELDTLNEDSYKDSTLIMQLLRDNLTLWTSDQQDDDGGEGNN
Starred values were filed as active, the others as inactive. This is one part of a sample in which hits are shown more often than they occur.

SMILES | 14-3-3g Raf
CCCOc1ccc(/C(O)=C2/C(=O)C(=O)N(CCN(C)C)C2c2ccc(O)c(OC)c2)cc1 (stereo not drawn) | -0.6
O=C1C(Cl)=C(NC2CCCCC2)C(=O)N1c1cccc(C(F)(F)F)c1 | -2.6
Cc1cc(C)c(NS(=O)(=O)c2cc(S(=O)(=O)Nc3c(C)cc(C)cc3C)c3cccc4c3c2NC4=O)c(C)c1 | -0.1
O=C1c2ccc3c4c(ccc(c24)C(=O)N1c1ccccc1)N(c1ccccc1)C3=O | -69.1
O=C(Nc1cccc(Cl)c1)c1ccc(F)c(S(=O)(=O)N2CCCc3ccccc32)c1 | -8.2
O=C(CCN1C(=O)c2ccccc2C1=O)NCc1ccncc1 | -1.0
COc1ccc(-n2nc(C(=O)N(C)Cc3ccccc3)c3ccccc3c2=O)c(OC)c1 | 2.0
CCC1=NNc2cccc3c(OC)ccc1c23 | 141.8*
CCCCC(=O)N1c2ccccc2NC2=C(C(=O)CC(C)(C)C2)C1c1ccc(OCC)cc1 (stereo not drawn) | 5.0
O=C(NCc1cccs1)c1cc(S(=O)(=O)N2CCOCC2)ccc1F | -6.8
COc1ccc(OC)c(C=Cc2ccc3cccc(O)c3n2)c1 | -3.9
CCCCOc1ccc(NC2=C(N3CCOCC3)C(=O)c3ccccc3C2=O)cc1 | 1.0
CCCc1ccc(O)c(N=Cc2cc(Br)cc(OC)c2O)c1 | 85.4*
COC(=O)C1C(=O)C2=C(CC1C)NC(C)=C(C(=O)OC(C)C)C2c1ccccc1OC(C)C (stereo not drawn) | 0.4
Cc1c(C(=O)NCc2ccccc2)oc2ccc(S(=O)(=O)N3CCC(C)CC3)cc12 | -6.6
Cc1c(C(=O)NCc2ccco2)oc2ccc(S(=O)(=O)N3CCOCC3)cc12 | -0.7
CC1CCN(S(=O)(=O)N2CCC(C(=O)NCc3ccccn3)CC2)CC1 | -4.3
Cc1ccc(N2C(=O)C3CC=CCC3C2=O)c(C)c1 (stereo not drawn) | -9.5
Cc1ccc(NC(=O)c2ccccc2C)cc1I | -5.6
CCOC(=O)c1ccc(NC(=O)CN2CCCCC2)cc1 | 30.5*
Cc1c(C(=O)NCc2ccccn2)oc2ccc(S(=O)(=O)N3CC(C)CC(C)C3)cc12 (stereo not drawn) | -0.7
O=C(Nc1c2c(nn1-c1ccc(F)cc1)CSC2)C12CC3CC(CC(C3)C1)C2 | -5.8
CNc1ccccc1P(=O)(O)O | 2.8
O=C(O)CC(C(=O)OCC1CCCO1)N1CCOCC1 (stereo not drawn) | -6.2
O=C(CN1C(=O)c2ccc([N+](=O)[O-])cc2C1=O)Nc1ccccc1[N+](=O)[O-] | 3.1
SMILES | 14-3-3g Raf
O=C(NCc1ccccn1)C1CCN(S(=O)(=O)c2cccs2)CC1 | 7.9
COc1ccccc1-c1nc2cc(N=Cc3cccc(OC)c3O)ccc2o1 | -58.4
COc1ccc(OC)c(NC(=O)COc2cc(C)ccc2C(C)C)c1 | 74.2*
Cc1cc(=O)oc2c(CN3CCCCC3)c(O)c(Cl)cc12 | -7.0
Cc1ccccc1-n1c(SCc2ccccc2)nnc1-c1cccnc1 | 1.3
O=C(Nc1ccccc1Cl)c1ccc(F)c(S(=O)(=O)N2CCCc3ccccc32)c1 | 31.3*
COc1ccccc1N(CC(=O)Nc1ccc(Br)c(C)c1)S(C)(=O)=O | 2.4
CC(C)OCCCNC(=O)c1cc(Nc2cccc(C(F)(F)F)c2)nc2ccccc12 | -5.4
CC(C)(C)c1ccc(Oc2coc3cc(OC(=O)c4ccccc4)ccc3c2=O)cc1 | -1.7
O=C1c2cccc3c(NCCO)ccc(c23)C(=O)N1CCO | 8.5
O=C1C=C(C(F)(F)F)c2ccc(NC3CCCCC3)c3cccc1c23 | 130.7*
CCC1CCCCN1CCNS(=O)(=O)c1ccc2c(c1)CCN2C(=O)C1CCC1 (stereo not drawn) | 51.6*
Cc1ccc(-n2nc(C)c(C=Cc3onc(C)c3[N+](=O)[O-])c2C)cc1 | -50.4
COc1ccc(OC)c(NC(=O)COc2ccccc2C(C)C)c1 | -2.2
CC(C(=O)NC1CCCCC1)N1C(=O)c2ccccc2C1=O (stereo not drawn) | -4.5
CCn1c(CSc2nnc(-c3cccnc3)n2-c2ccccc2C)nc2cc(C(=O)O)ccc21 | 126.9*
C=CCn1c(-c2[nH]c3ccc(OC)cc3c2CC)n[nH]c1=S | 0.1
CCOc1ccc(-n2sc3c(c2=S)-c2ccccc2N(CC)C3(C)C)cc1 | 3.9
CC(=O)c1ccc(N2CCN(C(=O)C3CCC(CNS(=O)(=O)c4cccs4)CC3)CC2)cc1 (stereo not drawn) | -5.1
Cc1ccc(NC(=O)C2CCN(S(=O)(=O)c3cccc4nonc34)CC2)cc1Cl | -55.3
CC(C)c1ccc(CNC(=O)c2cccc3ccccc23)cc1 | -2.8
O=C(O)CC(C(=O)OC1CCCCC1)N1CCOCC1 (stereo not drawn) | 3.1
COc1ccc(OC)c(N(CC(=O)NC2CCCC2)S(=O)(=O)c2ccccc2)c1 | 2.4
COc1ccccc1N1CCN(c2ncc(C(=O)N3CCN(c4ccc(F)cc4)CC3)c3ccccc23)CC1 | 3.3
COc1ccccc1N1CCN(C(=O)c2cn(C3CCCC3)c(=O)c3c2c2ccccc2n3C)CC1 | 3.4
O=S1(=O)NC(=NCCO)c2ccccc21 | -3.4
CCCOc1ccc(C2/C(=C(/O)c3ccccc3)C(=O)C(=O)N2CCCN(C)C)cc1OC (stereo not drawn) | 34.9*
COc1ccccc1C1CC(=O)C2=C(C1)NC(C)=C(C(=O)OC1CCCC1)C2c1ccc([N+](=O)[O-])cc1 (stereo not drawn) | 5.4

Assay outcomes from PubChem.
